Drawing on PubChem BioAssay (EPA / NIEHS), this text covers outcome and AC50 for 4 compounds.

Activity calls are given as the source filed them. Rule for the calls: active = hit-call score of the fitted dose curve at least 0.9, where 1 is the maximum; inactive = score below 0.9.

Holding throughout (details): mRNA level, 48 h; actives raise or lower the signal
Read-out in experiment [1]: Cyclin D1 (CCND1), CCND1 (gene 595)
Description: LTEA_HepaRG_CCND1: Life Technologies and Expression Analysis (LTEA) Assay for Cyclin D1 (CCND1) using HepaRG (AID 2283451). In a few lines:
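Differentiated human HepaRG cells in serum-free induction medium were exposed 48 h to eight half-log concentrations up to 100 uM in 0.5% DMSO; mRNA quantified by TaqMan qRT-PCR, normalized to ACTB, GAPDH, POLR2A, fitted bidirectionally versus DMSO.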

Read-out in experiment [2]: catalase (CAT), CAT (gene 847)
As to the kind of experiment: LTEA_HepaRG_CAT: Life Technologies and Expression Analysis (LTEA) Assay for catalase (CAT) using HepaRG (AID 2283452). In a few lines:
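HepaRG cells in serum-free induction medium, 0.5% DMSO vehicle, exposed 48 h in duplicate over 8 half-log concentrations from 100 uM. CAT mRNA measured by qRT-PCR, normalized to ACTB, GAPDH, POLR2A; bidirectional fit versus DMSO.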

Read-out in experiment [3]: flavin-containing dimethylaniline monooxygenases 3 (FMO3), FMO3 (gene 2328)
Description: LTEA_HepaRG_FMO3: Life Technologies and Expression Analysis (LTEA) Assay for flavin-containing dimethylaniline monooxygenases 3 (FMO3) using HepaRG (AID 2283453). In a few lines: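 Differentiated HepaRG cells in serum-free induction medium, exposed 48 h in duplicate to 8 half-log concentrations up to 100 uM in 0.5% DMSO. FMO3 mRNA by qRT-PCR, normalized to ACTB, GAPDH, POLR2A; bidirectional fit vs DMSO.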

Read-out in experiment [4]: Cytochrome P450 (CYP1A1), CYP1A1 (gene 1543)
As to the kind of experiment: LTEA_HepaRG_CYP1A1: Life Technologies and Expression Analysis (LTEA) Assay for Cytochrome P450 (CYP1A1) using HepaRG (AID 2283454). In a few lines: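 Differentiated HepaRG cells in serum-free induction medium were exposed in duplicate for 48 h to eight half-log concentrations up to 100 uM in 0.5% DMSO. CYP1A1 mRNA was quantified by TaqMan qRT-PCR, normalized to ACTB, GAPDH and POLR2A.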

Read-out in experiment [5]: CFLAR gene, CFLAR (gene 8837)
Description: LTEA_HepaRG_CFLAR: Life Technologies and Expression Analysis (LTEA) Assay for CFLAR gene using HepaRG (AID 2283455). In a few lines:
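Differentiated HepaRG cells in serum-free induction medium were exposed 48 h in duplicate to eight half-log concentrations up to 100 uM in 0.5% DMSO; mRNA measured by TaqMan qRT-PCR, normalized to ACTB, GAPDH, POLR2A; bidirectional fitting versus DMSO.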

Read-out in experiment [6]: Forkhead box O1 (FOXO1), FOXO1 (gene 2308)
Description: LTEA_HepaRG_FOXO1: Life Technologies and Expression Analysis (LTEA) Assay for Forkhead box O1 (FOXO1) using HepaRG (AID 2283456). In a few lines:
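Differentiated HepaRG cells, in serum-free induction medium with 0.5% DMSO, exposed 48 h in duplicate to 8-point half-log series from 100 uM. FOXO1 mRNA measured by TaqMan qRT-PCR, normalized to ACTB, GAPDH, POLR2A; bidirectional fit versus DMSO.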

Read-out in experiment [7]: growth arrest and DNA damage 45 (GADD45A), GADD45A (gene 1647)
As to the kind of experiment: LTEA_HepaRG_GADD45A: Life Technologies and Expression Analysis (LTEA) Assay for growth arrest and DNA damage 45 (GADD45A) using HepaRG (AID 2283458). In a few lines:
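Cells plated and cultured 48 h, switched to serum-free induction medium, then dosed for 48 h (100 uM top, half-log dilutions, 0.5% DMSO). RNA was isolated and transcript measured by Fluidigm qRT-PCR.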

Read-out in experiment [8]: Forkhead box O3 (FOXO3), FOXO3 (gene 2309)
As to the kind of experiment: LTEA_HepaRG_FOXO3: Life Technologies and Expression Analysis (LTEA) Assay for Forkhead box O3 (FOXO3) using HepaRG (AID 2283459). In a few lines:
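Differentiated human HepaRG cells, 48 h post-plating, exposed in duplicate for 48 h in serum-free induction medium; 8-point half-log series from 100 uM in 0.5% DMSO. FOXO3 mRNA by TaqMan qRT-PCR, normalized to ACTB/GAPDH/POLR2A; bidirectional fit versus DMSO.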

Read-out in experiment [9]: ABC Transporter (ABCC3), ABCC3 (gene 8714)
Description: LTEA_HepaRG_ABCC3: Life Technologies and Expression Analysis (LTEA) Assay for ABC Transporter (ABCC3) using HepaRG (AID 2283462). In a few lines: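 HepaRG cells in serum-free induction medium were exposed for 48 h in duplicate to 8-point half-log concentrations topping at 100 uM in 0.5% DMSO. ABCC3 mRNA was measured by qRT-PCR normalized to ACTB, GAPDH and POLR2A, with bidirectional fitting versus DMSO.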

Read-out in experiment [10]: ABC Transporter (ABCB11), ABCB11 (gene 8647)
As to the kind of experiment: LTEA_HepaRG_ABCB11: Life Technologies and Expression Analysis (LTEA) Assay for ABC Transporter (ABCB11) using HepaRG (AID 2283463). In a few lines:
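Differentiated human HepaRG cells in serum-free induction medium, dosed in duplicate for 48 h. Eight-point half-log series from 100 uM in 0.5% DMSO; ABCB11 mRNA by qRT-PCR, normalized to ACTB, GAPDH, POLR2A, fitted bidirectionally versus DMSO.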

Read-out in experiment [11]: Broad substrate specificity ATP-binding cassette transporter ABCG2 (Homo sapiens) (UniProt Q9UNQ0)
Description: LTEA_HepaRG_ABCG2: Life Technologies and Expression Analysis (LTEA) Assay for ABC Transporter (ABCG2) using HepaRG (AID 2283465). In a few lines:
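Differentiated HepaRG cells were exposed for 48 h in serum-free induction medium to 8 half-log concentrations, top 100 uM, in 0.5% DMSO. ABCG2 mRNA was measured by qRT-PCR, normalized to ACTB, GAPDH and POLR2A, with bidirectional fitting versus DMSO.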

Read-out in experiment [12]: ATP-citrate lyase (ACLY), ACLY (gene 47)
Description: LTEA_HepaRG_ACLY: Life Technologies and Expression Analysis (LTEA) Assay for ATP-citrate lyase (ACLY) using HepaRG (AID 2283466). In a few lines: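 Differentiated HepaRG cells exposed 48 h in serum-free induction medium to eight half-log concentrations up to 100 uM in 0.5% DMSO, duplicates. Transcript measured by Fluidigm TaqMan qRT-PCR, normalized to ACTB, GAPDH, POLR2A; bidirectional fit versus DMSO.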

Read-out in experiment [13]: Peroxisomal acyl-coenzyme A oxidase 1 (ACOX1) gene, ACOX1 (gene 51)
Description: LTEA_HepaRG_ACOX1: Life Technologies and Expression Analysis (LTEA) Assay for Peroxisomal acyl-coenzyme A oxidase 1 (ACOX1) gene using HepaRG (AID 2283467). In a few lines: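 HepaRG cells, plated 48 h then switched to serum-free induction medium, were exposed in duplicate for 48 h to 8-point half-log concentrations up to 100 uM in 0.5% DMSO. ACOX1 mRNA was measured by qRT-PCR, normalized to ACTB/GAPDH/POLR2A, and fitted bidirectionally versus DMSO.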

Read-out in experiment [14]: Alkaline Phosphatase, Placental (ALPP) gene, ALPP (gene 250)
As to the kind of experiment: LTEA_HepaRG_ALPP: Life Technologies and Expression Analysis (LTEA) Assay for Alkaline Phosphatase, Placental (ALPP) gene using HepaRG (AID 2283468). In a few lines:
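Differentiated human HepaRG cells were plated and cultured 48 h, then exposed in duplicate for 48 h in serum-free induction medium to eight half-log concentrations from 100 uM in 0.5% DMSO. ALPP mRNA was measured by TaqMan qRT-PCR, normalized to ACTB, GAPDH, POLR2A.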

Read-out in experiment [15]: Bcl-2 (BAD) gene, BAD (gene 572)
As to the kind of experiment: LTEA_HepaRG_BAD: Life Technologies and Expression Analysis (LTEA) Assay for Bcl-2 (BAD) gene using HepaRG (AID 2283469). In a few lines: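 Differentiated HepaRG cells were exposed in duplicate in 0.5% DMSO for 48 h to eight-point half-log concentrations up to 100 uM. BAD mRNA was measured by Fluidigm TaqMan qRT-PCR, normalized to ACTB, GAPDH and POLR2A, and fitted bidirectionally against DMSO.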

Read-out in experiment [16]: Bcl-2 (BAX) gene, BAX (gene 581)
Description: LTEA_HepaRG_BAX: Life Technologies and Expression Analysis (LTEA) Assay for Bcl-2 (BAX) gene using HepaRG (AID 2283470). In a few lines:
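HepaRG (human liver), 48 h exposure, duplicate wells. 8-pt curve, half-log from 100 uM, 0.5% DMSO. BAX transcript by TaqMan qRT-PCR; ACTB/GAPDH/POLR2A normalization; gain or loss vs DMSO baseline.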

Read-out in experiment [17]: growth arrest and DNA damage 45 (GADD45B), GADD45B (gene 4616)
As to the kind of experiment: LTEA_HepaRG_GADD45B: Life Technologies and Expression Analysis (LTEA) Assay for growth arrest and DNA damage 45 (GADD45B) using HepaRG (AID 2283461). In a few lines:
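Differentiated HepaRG cells, plated 48 h then switched to serum-free induction medium, were exposed 48 h in duplicate to eight half-log concentrations from 100 uM in 0.5% DMSO; mRNA quantified by qRT-PCR, normalized to ACTB/GAPDH/POLR2A, bidirectional fit versus DMSO.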

Read-out in experiment [18]: ABC Transporter (ABCC2), ABCC2 (gene 1244)
Description: LTEA_HepaRG_ABCC2: Life Technologies and Expression Analysis (LTEA) Assay for ABC Transporter (ABCC2) using HepaRG (AID 2283464). In a few lines:
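HepaRG cells were plated 48 h, switched to serum-free induction medium, then exposed in duplicate for 48 h to 8 concentrations (top 100 uM, half-log steps, 0.5% DMSO). ABCC2 mRNA was measured by qRT-PCR normalized to ACTB/GAPDH/POLR2A; bidirectional fitting versus DMSO.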

Read-out in experiment [19]: ABC Transporter (ABCB1), ABCB1 (gene 5243)
As to the kind of experiment: LTEA_HepaRG_ABCB1: Life Technologies and Expression Analysis (LTEA) Assay for ABC Transporter (ABCB1) using HepaRG (AID 2283460). In a few lines:
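HepaRG cells exposed in duplicate for 48 h in serum-free induction medium to eight half-log concentrations up to 100 uM in 0.5% DMSO. ABCB1 mRNA quantified by qRT-PCR, normalised to ACTB, GAPDH and POLR2A; fitted bidirectionally versus DMSO.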

Sequence of Broad substrate specificity ATP-binding cassette transporter ABCG2 (Homo sapiens) (Q9UNQ0 whole entry, looked up): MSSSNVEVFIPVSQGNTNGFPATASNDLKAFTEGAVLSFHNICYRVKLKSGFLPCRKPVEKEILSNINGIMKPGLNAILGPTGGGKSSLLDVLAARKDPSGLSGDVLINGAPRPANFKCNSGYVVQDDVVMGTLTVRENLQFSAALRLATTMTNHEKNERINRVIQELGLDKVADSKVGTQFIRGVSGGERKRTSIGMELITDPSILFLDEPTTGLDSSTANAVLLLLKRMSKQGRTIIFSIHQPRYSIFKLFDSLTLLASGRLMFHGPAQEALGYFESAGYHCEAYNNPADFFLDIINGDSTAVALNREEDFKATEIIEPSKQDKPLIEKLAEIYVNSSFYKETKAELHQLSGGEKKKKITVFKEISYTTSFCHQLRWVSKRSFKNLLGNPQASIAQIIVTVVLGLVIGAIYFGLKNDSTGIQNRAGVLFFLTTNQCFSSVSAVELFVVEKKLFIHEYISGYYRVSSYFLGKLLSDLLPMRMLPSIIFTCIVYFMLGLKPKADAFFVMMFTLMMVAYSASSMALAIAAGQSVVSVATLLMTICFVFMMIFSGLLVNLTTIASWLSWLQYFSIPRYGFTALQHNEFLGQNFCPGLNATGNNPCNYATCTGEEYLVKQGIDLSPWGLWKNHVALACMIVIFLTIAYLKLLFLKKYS

What is called AC50 is the midpoint of the concentration-response curve, whichever way the signal moves. Regarding `ClC1=C(Cl)[C@]2(Cl)[C@H]3[C@H]([C@@H]4C=C[C@H]3C4)[C@@]1(Cl)C2(Cl)Cl`, the compound was called inactive in experiment [1], in experiment [2], in experiment [3], in experiment [5], in [6] and in experiment [7]. In addition, the compound was called inactive in [8], in experiment [9], in experiment [10], in [12], in [13] and in experiment [14]. Also, the outcome in experiment [15] and in experiment [16] was inactive. Moreover, the AC50 is 38.3 µM (active) in [4] and 9.92 µM (active) in [11].

For `Oc1ccc2ccc3cccc4ccc1c2c34`, the compound was classed as inactive in experiment [1], in experiment [2], in experiment [3], in experiment [5], in experiment [6] and in experiment [7]. The compound was classed as inactive in experiment [8], in experiment [17], in experiment [10], in [18], in experiment [12] and in experiment [13]. In addition, the compound was called inactive in experiment [14], in [15] and in [16]. Further, the concentration at half-maximal activity (AC50) was 27.5 µM (active) in experiment [4] and 11.9 µM (active) in [11].

`CCCCCCCCCCCCCN1CC(C)OC(C)C1` (configuration not stated): the call in [1], in experiment [2], in experiment [3], in [5], in [6] and in [7] was inactive. The compound was called inactive in experiment [8], in experiment [17], in experiment [10], in experiment [18], in [11] and in experiment [12]. The compound was called inactive in experiment [13], in experiment [14], in experiment [15] and in experiment [16]. Moreover, in experiment [4], the concentration at half-maximal activity (AC50) is 50 µM (active).

With `CC(C)(OOC(C)(C)c1ccccc1)c1ccccc1`, the call in experiment [1], in experiment [2], in [3], in experiment [5], in experiment [6] and in experiment [7] was inactive. In addition, the compound was called inactive in experiment [8], in [19], in experiment [10], in experiment [11], in experiment [12] and in experiment [13]. Further, the compound was classed as inactive in experiment [14], in [15] and in [16]. Moreover, the half-maximal activity concentration (AC50) in [4] and in experiment [18] was 50 µM (active) throughout.
